activity, negative = inhibition and Potency data for 14 molecules are collected here from PubChem BioAssay (NCATS).

Records with an inconclusive call do not appear. Unmarked numbers belong to inactive results. Calls of active or inactive are those of the source. Calls come from the whole dose curve; as a rule, active = well fitted inhibition curve with a large enough effect; inconclusive = small, poorly fitted or top-dose-only effect; inactive = flat fitted curve, though single readings scatter.

Assay [1] is described as follows: qHTS profiling for inhibitors of Plasmodium falciparum proliferation (AID 504749).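 For activity, negative = inhibition: 0% = DMSO vehicle and full inhibition = artemisinin control.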 Note: nearly all actives have a fitted effect of over 60% in size. The settings on record: P. falciparum in erythrocytes, SYBR Green DNA, 72 h. A digest of the protocol:
(§1)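 Three-day growth assay of blood-stage parasites in erythrocytes (0.3% parasitemia, 2.5% hematocrit) at 37 C, 5% CO2, quantified by SYBR Green DNA staining after overnight detergent lysis.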
(In general: qHTS replaces the single test concentration by a dilution series.)

The next assay concerns 3D7. The description is as above. The settings on record: P. falciparum in erythrocytes, SYBR Green DNA, 72 h; series mostly up to 28.7 µM. A digest of the protocol:
as §1

A further assay deals with AS120. Described as above. The settings on record: P. falciparum in erythrocytes, SYBR Green DNA, 72 h; series mostly up to 28.7 µM. In outline:
as §1

The next assay relates to ATS189. The assay is described as above. The settings on record: P. falciparum in erythrocytes, SYBR Green DNA, 72 h; series mostly up to 28.7 µM. A digest of the protocol: as §1
A further assay has as its system C2A. The description is as above. The settings on record: P. falciparum in erythrocytes, SYBR Green DNA, 72 h; series mostly up to 28.7 µM. A digest of the protocol:
as §1

The subject of the next assay is CP185. The description is as above. The settings on record: P. falciparum in erythrocytes, SYBR Green DNA, 72 h; series mostly up to 28.7 µM. In outline:
as §1

The test system of the next assay is CP191. The description is as above. The settings on record: P. falciparum in erythrocytes, SYBR Green DNA, 72 h; series mostly up to 28.7 µM. In outline:
as §1

A further assay concerns CP192. Described as above. The settings on record: P. falciparum in erythrocytes, SYBR Green DNA, 72 h; series mostly up to 28.7 µM. A digest of the protocol:
as §1

In a further assay the test system is CP201. Described as above. The settings on record: P. falciparum in erythrocytes, SYBR Green DNA, 72 h; series mostly up to 28.7 µM. In outline:
as §1

A further assay deals with CP211. The assay is described as above. The settings on record: P. falciparum in erythrocytes, SYBR Green DNA, 72 h; series mostly up to 28.7 µM. A digest of the protocol: as §1
The test system of another assay is CP217. The description is as above. The settings on record: P. falciparum in erythrocytes, SYBR Green DNA, 72 h; series mostly up to 28.7 µM. A digest of the protocol: as §1
In the next assay the test system is AA1029. The assay is described as above. The settings on record: P. falciparum in erythrocytes, SYBR Green DNA, 72 h; series mostly up to 28.7 µM. In outline: as §1
The test system of a further assay is ATS95. Described as above. The settings on record: P. falciparum in erythrocytes, SYBR Green DNA, 72 h; series mostly up to 28.7 µM. In outline: as §1
Another assay concerns CP194. The description is as above. The settings on record: P. falciparum in erythrocytes, SYBR Green DNA, 72 h; series mostly up to 28.7 µM. In outline:
as §1

The next assay concerns CP215. Described as above. The settings on record: P. falciparum in erythrocytes, SYBR Green DNA, 72 h; series mostly up to 28.7 µM. In outline: as §1
In the next assay the test system is CP237. The description is as above. The settings on record: P. falciparum in erythrocytes, SYBR Green DNA, 72 h; series mostly up to 28.7 µM. A digest of the protocol:
as §1

Another assay relates to 7G8. The assay is described as above. The settings on record: P. falciparum in erythrocytes, SYBR Green DNA, 72 h; series mostly up to 28.7 µM. In outline:
as §1

Another assay concerns CP203. Described as above. The settings on record: P. falciparum in erythrocytes, SYBR Green DNA, 72 h; series mostly up to 28.7 µM. A digest of the protocol:
as §1

The mark [2] stands for this setting: at 12.8 µM (top of the series), parasite line A.
Setting [3] is: at 12.8 µM (top of the series), parasite line B.
Where [4] appears, read: at 28.7 µM (top of the series), parasite line A.
The mark [5] stands for this setting: at 28.7 µM (top of the series), parasite line B.
Potency is the fitted concentration of half-maximal effect.

`CN1CCN(C(c2ccccc2)c2ccccc2)CC1`: the activity, negative = inhibition in assay [1] (setting [2]) was 3.5%; in assay [1] (setting [3]), -5.02%. Also, the Potency entry in the assay on 3D7, in the assay with AS120, with ATS189, in the assay with C2A, with CP185 and with CP191 was “inactive” in each case. The Potency entry in the assay on CP192, in the assay with CP201, in the assay on CP211 and in the assay with CP217 was “inactive” throughout.
For `CCCN1CCCC[C@H]1C(=O)Nc1c(C)cccc1C`, the activity, negative = inhibition is 9.76% in [1] (setting [4]) and 10.7% in [1] (setting [5]). For the same molecule, the Potency entry with 3D7, with AA1029, in the assay on AS120, with ATS189, in the assay with ATS95 and in the assay on C2A was “inactive” each time. The Potency result in the assay with CP185, with CP191, in the assay with CP192, with CP194, in the assay on CP201 and in the assay with CP211 was “inactive” throughout. Moreover, the Potency result in the assay on CP215 and in the assay on CP217 was “inactive” in each case. In the assay with CP237, the Potency is 6.31 µM (active).
For the molecule `CCN(CC)C(=O)/C(C#N)=C/c1cc(O)c(O)c([N+](=O)[O-])c1`, the activity, negative = inhibition in [1] (setting [4]) was -3.14%; in assay [1] (setting [5]), -7.95%. The Potency in the assay with 7G8 is 14.1 µM (active). Besides, the Potency result in the assay on AA1029, in the assay on AS120, with ATS189, in the assay with ATS95, in the assay on C2A and in the assay on CP185 was “inactive” throughout. Also, the Potency result in the assay with CP191, in the assay with CP192, in the assay on CP194, in the assay with CP201, in the assay on CP203 and in the assay with CP211 was “inactive” throughout. Further, the Potency result with CP215 is “inactive”.
On to `CCCCCCCCCCCCCCCCCC(=O)OCC(O)CO` (centres undefined), for which the activity, negative = inhibition was 5.19% in [1] (setting [4]) and 11.8% in assay [1] (setting [5]). Further, the Potency result in the assay with 7G8, with AA1029, in the assay on AS120, in the assay with ATS189, in the assay with ATS95 and with C2A was “inactive” each time. In addition, the Potency entry with CP185, in the assay on CP191, in the assay on CP192, in the assay with CP194, in the assay on CP201 and with CP211 was “inactive” throughout. Moreover, the Potency entry in the assay with CP215, in the assay with CP217 and in the assay with CP237 was “inactive” in each case.
Consider `CC(O)C(=O)O` (centres undefined), for which the activity, negative = inhibition was 1.12% in assay [1] (setting [4]) and 5.39% in assay [1] (setting [5]). Further, the Potency result in the assay with 7G8, with AA1029, in the assay with AS120, in the assay with ATS189, with C2A and with CP185 was “inactive” in each case. Moreover, the Potency entry in the assay on CP191, with CP192, in the assay on CP194, in the assay with CP201, in the assay on CP203 and with CP211 was “inactive” in each case. Moreover, the Potency result in the assay with CP217 and in the assay with CP237 was “inactive” throughout.
On to `CCCCN1CCCC1C(=O)Nc1c(C)cc(C)cc1C` (centres undefined), for which the activity, negative = inhibition is -15.8% in [1] (setting [4]) and -3.59% in assay [1] (setting [5]). In addition, the Potency entry in the assay with 3D7, in the assay on AA1029, in the assay with AS120, in the assay on ATS189, with ATS95 and in the assay with C2A was “inactive” each time. In addition, the Potency result in the assay with CP185, with CP191, with CP192, in the assay with CP194, in the assay with CP201 and with CP203 was “inactive” throughout. The Potency entry in the assay with CP211, with CP215 and in the assay on CP217 was “inactive” in each case.
Take `C#C[C@]1(O)CC[C@H]2[C@@H]3CCc4cc(OC5CCCC5)ccc4[C@H]3CC[C@@]21C`: the activity, negative = inhibition in assay [1] (setting [4]) was -10.1%; in assay [1] (setting [5]), -11.7%. Moreover, the Potency result with 3D7, in the assay with AA1029, with ATS189, with C2A, in the assay with CP185 and with CP192 was “inactive” each time. In addition, the Potency entry in the assay on CP194, in the assay with CP201, with CP203, with CP211, with CP215 and in the assay with CP217 was “inactive” throughout. In addition, in the assay on CP237, the Potency entry was “inactive”.
As for `C[C@H]1[C@H](NC(=O)/C(=N/OC(C)(C)C(=O)O)c2csc(N)n2)C(=O)N1S(=O)(=O)O` (stereo in doubt), the activity, negative = inhibition in [1] (setting [2]) is 1.65%; in assay [1] (setting [3]) it was 14.2%. Further, the Potency entry with 3D7, with AA1029, in the assay with AS120, with ATS189, with ATS95 and in the assay with C2A was “inactive” throughout. Also, the Potency entry in the assay with CP185, in the assay on CP191, with CP192, in the assay with CP194, in the assay on CP201 and in the assay on CP203 was “inactive” in each case. The Potency result with CP211, in the assay on CP215, in the assay with CP217 and in the assay on CP237 was “inactive” each time.
Turning to `O=C(N/N=C/c1ccccc1O)c1ccncc1`, the Potency was 6.31 µM (active) in assay [1] (parasite line A); 11.2 µM (active) in [1] (parasite line B); 8.91 µM (active) with 7G8; 11.2 µM (active) in the assay with AA1029; 4.47 µM (active) in the assay on AS120; 11.2 µM (active) in the assay on C2A. In addition, the Potency in the assay with CP217 was 8.91 µM (active).
For the molecule `C[C@@H](CN(C)C)CN1c2ccccc2Sc2ccccc21`, the activity, negative = inhibition is 1.53% in assay [1] (setting [2]) and 7.77% in assay [1] (setting [3]). In addition, the Potency entry in the assay with 3D7, in the assay with AA1029, with AS120, with ATS189, in the assay on ATS95 and with C2A was “inactive” throughout. In addition, the Potency result in the assay with CP185, in the assay on CP192, with CP211, with CP215, in the assay with CP217 and in the assay on CP237 was “inactive” throughout.
Regarding `CCCCOc1cc(C(=O)NCCN(CC)CC)c2ccccc2n1`, the figures for the activity, negative = inhibition in assay [1] (setting [2]) and in assay [1] (setting [3]) were 7.49% and 7.29%, respectively. The Potency result with 3D7, with AA1029, in the assay on AS120, with ATS189, in the assay with ATS95 and in the assay on C2A was “inactive” throughout. The Potency result in the assay on CP185, with CP192, in the assay on CP194, with CP201, in the assay with CP203 and with CP211 was “inactive” throughout. Besides, the Potency entry with CP215, in the assay on CP217 and in the assay with CP237 was “inactive” each time.
Consider `CCN1CCN(c2cc3c(cc2F)c(=O)c(C(=O)O)cn3C2CC2)CC1`, for which the results for the activity, negative = inhibition in assay [1] (setting [4]) and in assay [1] (setting [5]) were -8.55% and -3.41%, respectively. Moreover, the Potency result in the assay with 3D7, in the assay with AA1029, with AS120, in the assay on ATS189, with ATS95 and in the assay on C2A was “inactive” each time. Further, the Potency result with CP185, in the assay on CP191, with CP192, in the assay on CP194, in the assay on CP201 and in the assay on CP211 was “inactive” each time. In addition, the Potency result in the assay with CP215 and in the assay with CP217 was “inactive” each time.
As to `CN(C)CCOc1ccccc1Cc1ccccc1`, the values for the activity, negative = inhibition in assay [1] (setting [4]) and in [1] (setting [5]) were -13.9% and -12.1%, respectively. The Potency entry in the assay with 3D7, in the assay on CP192 and in the assay with CP201 was “inactive” in each case. In addition, the Potency in the assay with AA1029 is 7.94 µM (active); in the assay with AS120, 1.78 µM (active); with CP237 it was 3.16 µM (active).
Turning to `CC(=O)c1ccc2c(c1)N(CCCN1CCC(CCO)CC1)c1ccccc1S2`, the figures for the activity, negative = inhibition in assay [1] (setting [2]) and in assay [1] (setting [3]) were -2.26% and 0.0996%, respectively. Moreover, the Potency result in the assay on 3D7, in the assay on AA1029, in the assay on AS120, in the assay on ATS189, in the assay on ATS95 and with C2A was “inactive” throughout. For the same molecule, the Potency result in the assay on CP185, in the assay on CP191, with CP192, in the assay on CP201, in the assay with CP211 and in the assay with CP217 was “inactive” each time.
